# Results as given in PubChem BioAssay (NCATS).
# Results filed as inconclusive are left out. Entries that show only a call come without a potency. Values without a mark were called inactive. Active and inactive are the calls of the source. Unless noted, the call rests on the fitted dose curve; in most records, active means well fitted curve in the direction sought with a large enough effect; inconclusive means small, poorly fitted or top-dose-only effect, or another doubt; inactive means no such curve, though single readings can be large; an effect the other way counts as inactive or inconclusive.
# Columns and labels:
# [1] = P-glycoprotein substrates identified in KB-3-1 adenocarcinoma cell line, qHTS therapeutic library screen (AID 1346986); further: nearly all actives have a fitted effect of over 60% in size
# Summary of the method: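 Compounds were tested in dose-response against KB-3-1 and KB-8-5-11 cells at 37 degree C for 72 h, and viability was measured by luminescence. AC50 values came from curve fitting with class-based activity calls.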
# [2] = P-glycoprotein substrates identified in KB-8-5-11 adenocarcinoma cell line, qHTS therapeutic library screen (AID 1346987); further: nearly all actives have a fitted effect of over 65% in size; further: potency means the concentration at half of the fitted maximal effect; on activity change, negative = cytotoxicity: series mostly up to about 44 µM
# Summary of the method: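 P-gp-mediated resistance screen: KB-8-5-11 cells treated 72 h with compounds in dose-response. CellTiter-Glo viability.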
# [3] = qHTS assay for small molecule agonists of the antioxidant response element (ARE) signaling pathway measured by Nrf2-dependant transcriptional activity (AID 720636; active means well fitted curve in the direction sought with a large enough effect in the repeat runs; an effect the other way counts as inactive or inconclusive;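 further: HepG2 cells with an ARE-driven luciferase reporter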)
# Summary of the method: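 Reporter gene assay, HepG2 ARE-luc: 16 hr compound, 37 C, 5% CO2; read-out luciferase luminescence.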
# [4] = qHTS assay for small molecule antagonists of the retinoid-related orphan receptor gamma (ROR-gamma) signaling pathway - cell viability counter screen (AID 720652; active means well fitted curve in the direction sought with a large enough effect in the repeat runs; an effect the other way counts as inactive or inconclusive;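 further: CHO reporter cells with doxycycline-induced ROR-gamma expression; series mostly up to about 92 µM; compound exposure lasted 16 hr before ATP read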)
# Summary of the method: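 Cytotoxicity is quantified via intracellular ATP (CellTiter-Glo luminescence) in doxycycline-induced CHO ROR response element-luciferase reporter cells treated with compound for 16 hr at 37 C, 5% CO2.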
# [5] = qHTS Assay for Identifying Gametocytocidal Compounds (AID 743244); further: potency means the concentration at half of the fitted maximal effect;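 on max response: actives lower the fluorescent signal which means gametocytes are killed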; conditions: P. falciparum 3D7 stage III-V gametocytes, alamarBlue, 72 h; max response: active compounds read low
# Summary of the method: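 Compounds are pinned into medium, gametocytes (stage III–V, 3D7, 20,000 cells/well) added, and plates held 72 h at 37 °C in 5% CO2. AlamarBlue follows for 24 h before fluorescence reading.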
compound,measurement,setting,value
C=C(C(=O)O)[C@H]1C[C@]2(C)[C@@H](O)CC[C@]23O[C@H]1C[C@@H]3C,Potency,[1],inactive
same,Potency,[2],inactive
CC(C)=CCC/C(C)=C/CO[C@@H]1O[C@H](CO)[C@@H](O)[C@H](O)[C@H]1O,Potency,[1],inactive
same,Potency,[2],inactive
O=C1NC(Cc2c[nH]c3ccccc23)C(=O)NC1Cc1c[nH]c2ccccc12 (configuration not stated),Potency,[1],inactive
same,Potency,[2],inactive
CC1(C)C2CC(OC3OC(COC4OCC(O)(CO)C4O)C(O)C(O)C3O)C1(C)CC2O (configuration not stated),Potency,[1],inactive
same,Potency,[2],inactive
COc1cc2c(c(OC)c1CC=C(C)C)C[C@H](c1ccc(O)cc1O)CO2,Potency,[1],inactive
same,Potency,[2],inactive
C=C[C@H]1[C@H](O[C@@H]2O[C@H](CO)[C@@H](O)[C@H](O)[C@H]2O)OC=C(C(=O)OC)[C@H]1CCOC(=O)c1cc(O)c(O)c(O)c1,Potency,[1],inactive
same,Potency,[2],inactive
CC1=C(C(=O)O[C@@H]2O[C@H](COC3OCC(O)C(O)C3O)[C@@H](O)[C@H](O)[C@H]2O)C(C)(C)CCC1 (some centres not stated),Potency,[2],inactive
C[C@@H]1O[C@@H](O[C@@H]2[C@@H](O)[C@H](O[C@H]3CC[C@@]4(C)C(CC[C@]5(C)C4CC=C4[C@@H]6CC(C)(C)CC[C@]6(C(=O)O[C@@H]6O[C@H](CO)[C@@H](O)[C@H](O)[C@H]6O)CC[C@]45C)C3(C)C)O[C@H](C(=O)O)[C@H]2O)[C@H](O)[C@H](O)[C@H]1O (some centres not stated),"activity change, negative = cytotoxicity",[2],7.63% [at 9.29 µM]
C=C[C@H]1[C@H](O[C@@H]2O[C@H](CO)[C@@H](O)[C@H](O)[C@H]2O)OC=C(C(=O)OC)[C@H]1CC(=O)O,Potency,[2],inactive
COC(=O)CC(O)C1OC(c2ccccc2)C(O)C1O (configuration not stated),Potency,[2],inactive
Cc1ccc(NC(=O)C(=O)NC2CC(C)(C)NC(C)(C)C2)cc1,Potency,[2],inactive
Cc1[nH]c2ccccc2c1C1=C(NCCc2ccc(F)cc2)C(=O)N(C)C1=O,Potency,[2],16.4 µM (active)
C[C@@H]1[C@H]2[C@H](O[C@@H]3O[C@H](CO)[C@@H](O)[C@H](O)[C@H]3O)OC=C(C(=O)O)[C@H]2C[C@@H]1O,Potency,[2],inactive
COc1cc(O)cc(C)c1C(=O)OC1C(CO)OC(OC2C(O)C(O)C(O)C(O)C2O)C(O)C1O (configuration not stated),Potency,[2],inactive
COC(=O)[C@@H](O)[C@H]1[C@@]2(C)CC3(O)[C@@H](C(=O)[C@H]2O)[C@]24O[C@]25CC(=O)O[C@@H](c2ccoc2)[C@]5(C)CCC4[C@]13C (some centres not stated),Potency,[2],inactive
NCc1c[nH]c(=S)n1[C@@H]1CCc2c(F)cc(F)cc2C1,Potency,[2],inactive
CC1=CC(=O)CC(C)(C)C1/C=C/C(C)O[C@@H]1O[C@H](CO)[C@@H](O)[C@H](O)[C@H]1O[C@@H]1OC[C@](O)(CO)[C@H]1O (some centres not stated),Potency,[2],inactive
COC(=O)C[C@H]1C(C)(C)[C@H](OC(=O)C(C)C)[C@@]2(O)C(=O)[C@]1(C)C1CC[C@]3(C)C(CC(=O)O[C@H]3c3ccoc3)[C@]13O[C@@H]32 (some centres not stated),Potency,[2],inactive
CC1(C)CCC[C@@]2(C)C1[C@H](OC(=O)/C=C/C=C/C(=O)O)C=C1COC(=O)[C@@]12O (some centres not stated),Potency,[2],inactive
COc1ccc(C(=O)C2CCN(CC(=O)N(Cc3nc4c(c(=O)[nH]3)COCC4)CC3CC3)CC2)cc1,Potency,[2],inactive
Cc1cc(-c2cc(O)ccc2Cl)cc2nnc(Nc3ccc(OCCN4CCCC4)cc3)nc12,Potency,[2],4.61 µM (active)
C/C1=C\[C@H]2OC(=O)[C@@H](C)[C@@H]2CC/C(C(=O)O)=C/CC1,Potency,[2],inactive
COC(=O)C1=C2Nc3ccccc3C23CCN2CCCC(C(C)O)(C1)C23 (configuration not stated),Potency,[2],inactive
NCc1ccc(Nc2ncc(F)c(Nc3ccccc3)n2)cc1,Potency,[2],5.8 µM (active)
CC(C)Oc1ccc(C(=O)NC(CNC(=O)CN(C)C)Cc2ccc(-c3cn4cccc(C(C)O)c4n3)cc2)cc1Cl (configuration not stated),Potency,[2],6.51 µM (active)
Cn1c(=O)cc(N2CCCC(N)C2)n(Cc2cc(F)ccc2C#N)c1=O (configuration not stated),Potency,[2],inactive
CC(=O)O[C@H]1C[C@@](O)(C(C)C)C2[C@@H](OC(=O)c3ccc(O)cc3)C[C@@]3(C)O[C@H]3C[C@]21C (some centres not stated),Potency,[2],inactive
COc1cc(N)c(Cl)cc1C(=O)NC[C@@H]1CCN2CCC[C@@H]12,Potency,[2],inactive
Oc1ccc(CNc2ccccc2F)c2cccnc12,Potency,[2],6.51 µM (active)
CC1CCC2(C(=O)O)CCC3(C)C(=CCC4C5(C)CCC(O)C(C)(CO)C5CCC43C)C2C1(C)O (configuration not stated),Potency,[2],inactive
CN=C(N)NCCCCC/C=C(/C)CC(C)C1OC(=O)C(C)C(O)/C=C/C(C)C(O)CC(O)C(C)C(O)CCC(C)C(O)CC2(O)OC(CC(OC(=O)CC(=O)O)CC(O)CC(O)C(C)C(O)/C(C)=C/CCC1C)CC(O)C2O (configuration not stated),outcome,[2],inactive [at 9.29 µM]
CC1=C(CCC(C)O[C@@H]2O[C@H](CO)[C@@H](O)[C@H](O)[C@H]2O)C(C)(C)CCC1=O (some centres not stated),Potency,[2],inactive
O=C1CC2(CCCC2)[C@H](O)C(=O)N1CCCCN1CCN(c2ncccn2)CC1,Potency,[2],inactive
COc1cc2c(cc1OC)-c1[nH]nc(Nc3cccc(F)c3)c1C2,Potency,[2],0.092 µM (active)
Cc1cnc(NC(=O)Nc2cc(Br)c(C)cc2OCC2CNCCO2)cn1 (configuration not stated),Potency,[2],8.2 µM (active)
CN1CCN(C2CCC(n3cc(-c4ccc(Oc5ccccc5)cc4)c4c(N)ncnc43)CC2)CC1 (configuration not stated),Potency,[2],5.8 µM (active)
CCC1C(=O)OC23C=C[C@@H]4C(C(=O)O)=CO[C@H](O[C@@H]12)[C@@H]43 (some centres not stated),Potency,[2],inactive
COC(=O)C[C@H]1[C@]2(C)C3=C(C)[C@H](c4ccoc4)C[C@H]3O[C@@H]2[C@H](OC(C)=O)C2[C@](C)(C(=O)OC)C=CC(=O)[C@@]21C (some centres not stated),Potency,[2],inactive
COC1CC(OC2CCC3(C)C(=CCC4C3C(OC(C)=O)C(OC(=O)/C=C/c3ccccc3)C3(C)C(C(C)O)CCC43O)C2)OC(C)C1OC1CC(OC)C(OC2OC(C)C(OC3OC(CO)C(O)C(O)C3O)C(OC)C2O)C(C)O1 (configuration not stated),outcome,[2],inactive [at 9.29 µM]
CC(=O)c1ccc(O[C@@H]2O[C@H](CO)[C@@H](O)[C@H](O)[C@H]2O)cc1,Potency,[2],inactive
CC(C)c1nnc(-c2ccc(-c3ccccc3)nc2)n1-c1cccc2nonc12,Potency,[2],inactive
CC(/C=C/C1=CC2=CC(=O)C(C)(O)C(O)C2=CO1)=C\C(C)CCO (configuration not stated),Potency,[2],inactive
OCc1ccc(O[C@@H]2O[C@H](CO)[C@@H](O)[C@H](O)[C@H]2O)cc1,Potency,[2],inactive
CC[C@H](C)[C@H](NC(=O)[C@H]([C@@H](C)CC)N(C)C(C)=O)C(=O)N[C@H](C(=O)N[C@@H](CC(C)C)C(=O)[C@@]1(C)CO1)[C@@H](C)O,Potency,[2],2.59 µM (active)
O=C1OCC(c2ccccc2)=C1Cc1ccccc1,Potency,[2],inactive
CC(=O)O[C@@H]1CC(C)=C2[C@H]1[C@H](C)CC[C@H]2/C=C(\C)C(=O)O,outcome,[3],inactive
same,outcome,[4],inactive
CC(=O)O[C@H]1C(=O)[C@@]2(C)[C@H]([C@H](OC(=O)c3ccccc3)[C@]3(O)C[C@H](OC(=O)[C@H](O)[C@@H](NC(=O)c4ccccc4)c4ccccc4)C(C)=C1C3(C)C)[C@]1(OC(C)=O)CO[C@@H]1C[C@@H]2O,outcome,[3],inactive
same,max response,[5],-7.34%
Cc1ccc(N)cc1O,outcome,[4],inactive
same,Potency,[5],31.6 µM (active)
